Experimental data published in PubChem BioAssay AID778 (Sanford-Burnham Center for Chemical Genomics, 2007).
About 20,000 (21%) of roughly 96,000 compounds were called active. These entries were drawn from the full list. Unmarked numbers belong to inactive results.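 Rule for the calls: active = CYP2C19 inhibition above a set limit at 5 µM in the primary screen (cut at about 50% in these data); inactive = the rest.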

The compounds below were run against Cytochrome P450 2C19 (Homo sapiens) (UniProt P33261) (assay: blockers of cytochrome P450 2C19 activity – biochemical, luminescence, ADME assay, primary screen (AID 778;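 note: plate controls were negative control wells for no effect and 2.5 mM tranylcypromine positive control for full effect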)). Conditions: CYP2C19 Supersomes, luciferin-H EGE luminescence, 30 min; at 5 µM; stronger effect = higher value.
Chain of Cytochrome P450 2C19 (Homo sapiens) (P33261 whole entry, looked up): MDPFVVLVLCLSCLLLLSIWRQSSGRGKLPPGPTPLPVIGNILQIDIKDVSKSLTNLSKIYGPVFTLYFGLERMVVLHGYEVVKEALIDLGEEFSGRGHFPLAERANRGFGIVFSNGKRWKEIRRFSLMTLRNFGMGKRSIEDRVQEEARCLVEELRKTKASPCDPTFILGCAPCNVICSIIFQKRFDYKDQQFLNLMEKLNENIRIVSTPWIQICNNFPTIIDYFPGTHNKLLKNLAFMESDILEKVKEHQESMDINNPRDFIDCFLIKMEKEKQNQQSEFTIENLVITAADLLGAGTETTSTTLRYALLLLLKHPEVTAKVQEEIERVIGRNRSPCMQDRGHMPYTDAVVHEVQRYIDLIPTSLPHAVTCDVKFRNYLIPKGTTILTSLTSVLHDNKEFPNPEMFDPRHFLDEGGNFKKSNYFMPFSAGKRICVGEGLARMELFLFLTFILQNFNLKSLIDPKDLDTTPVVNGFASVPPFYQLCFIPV
In the case of `O=C(Nc1ccc2c(c1)OCCO2)c1cnccn1`, the inhibition is reported as 14.5%. `CCOc1ccc(NC(=O)N2CCN(CC)CC2)cc1` was tested, and the inhibition was -6.1%. `COCCNC(=S)c1ccc(OC)cc1` was tested, and the inhibition was 18%. For `Cn1nc([N+](=O)[O-])nc1Sc1ccc(C(C)(C)C)cc1`, the inhibition was 97.1% (active). In the case of `CC1=NN(C(=O)Cc2ccc(C)cc2)C(O)(c2cccnc2)C1` (configuration not stated), the inhibition is reported as 62.6% (active). `O=C(Nc1ccc2c(c1)OCO2)C1CC(c2c(F)cccc2Cl)=NO1` (configuration not stated) was tested, and the inhibition was 92.7% (active). In the case of `CN(C)c1ccc(NC(=S)N(CCc2ccccc2)C2CC(=O)N(c3c(Cl)cccc3Cl)C2=O)cc1` (configuration not stated), the inhibition is reported as 13.4%. `Cc1cc(NS(=O)(=O)c2ccccc2)no1` showed an inhibition of -16.4%. Work on `CCOC(=O)CSc1nnc(-c2ccco2)n1C` yielded an inhibition of -5.6%. In the case of `O=C(NCc1cccs1)C1CCN(S(=O)(=O)c2ccc3c(c2)OCCO3)CC1`, the inhibition is reported as 17.6%. Compound `C=C(C)COc1ccc(-c2n[nH]c(C)c2-c2ccccc2OC)c(O)c1` has an inhibition of 43.5%. In the case of `COc1ccc(-n2c(SC)nc(O)cc2=O)cc1`, the inhibition is reported as 5.6%. With `Cc1ccc(CNC(=O)CCCNC(=O)c2ccc(Cl)cc2)n1C` the inhibition was 60.2% (active). Compound `O=C1c2ccccc2C(=O)N1CCC(c1ccccc1)c1ccco1` (configuration not stated) has an inhibition of 22.9%. `C=CCOc1cccc(CNn2cn[nH]c2=S)c1` was tested, and the inhibition was 33.9%. Work on `O=C(NCCc1ccccn1)c1ccc(COc2ccccc2)o1` yielded an inhibition of 5.8%. `Cc1cc(NC(=O)CN2CCC(O)(c3cccc(F)c3)CC2)no1` showed an inhibition of 34.5%. With `CCOC(=O)C1Cn2c(nc3c(c2=O)C(C)(CC)Cc2ccccc2-3)S1` (configuration not stated) the inhibition was 97.8% (active). `Clc1ccc(Cl)c(Oc2ccc(Oc3nc(Cl)ccc3Cl)cc2)n1` showed an inhibition of -4.8%. Work on `COc1ccc(S(=O)(=O)Nc2c(C)n(C)n(-c3ccccc3)c2=O)cc1` yielded an inhibition of -4.1%. With `O=C(Nc1nnc(C2CC2)s1)c1ccccn1` the inhibition was 20.4%. `COc1ccc(C(=O)NN(C)c2nc(-c3ccccc3)cc(C)c2S(C)(=O)=O)cc1` gave an inhibition of 10.6%. In the case of `CN(CC(=O)NC1CCCCC1)S(=O)(=O)c1ccc(Br)s1`, the inhibition is reported as 11.4%. With `Cc1cc2ccccc2n1CCNC(=O)COc1ccc2ccccc2c1` the inhibition was 14.5%. For `Cc1ccc(C)n1C(Cc1ccccc1)C(=O)O` (configuration not stated), the inhibition was 8.1%. For `O=S(=O)(c1cccs1)N1CCc2ccccc2C1`, the inhibition was 78% (active). For `O=C(Nc1cccc(OCC(=O)N2CCOCC2)c1)C1CCCCC1`, the inhibition was -9.5%. For `CSc1cccc(NC(=O)CSc2ccccc2)c1`, the inhibition was 83.5% (active). Compound `Cn1c(=O)c2cn(-c3cccc4ccccc34)cc2n(C)c1=O` has an inhibition of 49.2%. Work on `CC(C)c1ccc(Nc2ncccc2C#N)cc1` yielded an inhibition of 22.2%. With `O=C(O)C1CC(=O)N(Cc2cccnc2)C1` (configuration not stated) the inhibition was -2.1%. `CCCCC(CC)C(=O)Nc1ccc(Cl)cn1` (configuration not stated) was tested, and the inhibition was 7.2%. For `CC(C)C(c1nnnn1CCc1ccccc1)N1CCN(C(=O)c2ccco2)CC1` (configuration not stated), the inhibition was 15.7%. In the case of `O=S(=O)(NCc1ccccn1)c1ccc(F)cc1`, the inhibition is reported as 40.5%. In the case of `CCOC(=O)N1CCN(C(=O)c2ccc(CN(c3ccc(C)c(C)c3)S(C)(=O)=O)cc2)CC1`, the inhibition is reported as 57.3% (active). `CC(C)c1nc2oc3c(N4CCN(C)CC4)ncnc3c2c2c1CCC2` showed an inhibition of 22.2%. With `CC1(C)CC(=O)C=C(NCCCNC2CCCCC2)C1` the inhibition was 9.8%. `CC(C)CCSc1ncnc2c1oc1nc3c(cc12)COC(C)(C)C3` was tested, and the inhibition was -1.7%. `Cc1nnc2sc(-c3ccco3)nn12` was tested, and the inhibition was -0.9%. In the case of `COc1ccc(-n2c(SCC(=O)NCc3ccco3)nnc2-c2c[nH]c3ccccc23)cc1`, the inhibition is reported as 15.5%. `N#CC1=C(N)Oc2n[nH]c(CSc3ccccc3)c2C12C(=O)Nc1ccccc12` (configuration not stated) was tested, and the inhibition was 0.5%. For `CCCC(=O)Nc1ccccc1N1CCN(C(=O)c2ccccc2)CC1`, the inhibition was 33%. Work on `CCOC(=O)c1sc(=S)n2c1[nH]c(=O)c1ccc(C(=O)OC)cc12` yielded an inhibition of -1.3%. Work on `O=C(COC(=O)c1ccc(Oc2ccccc2)cc1)Nc1nnc(-c2ccccc2)o1` yielded an inhibition of 34.2%. With `COCCOCCn1cnc2ccccc21` the inhibition was -2.7%. Compound `COc1ccc(OC(C)C(=O)Nc2cccnc2)cc1` (configuration not stated) has an inhibition of 7.1%. `C=CCc1cccc2cc(C(=O)N3CCN(C(=O)OCC)CC3)c(=O)oc12` was tested, and the inhibition was -8%. `C/C(=N\c1nc2ccccc2n1C)c1cc(Cl)ccc1O` was tested, and the inhibition was -5.8%. In the case of `CCCc1nc2sc3c(c2c(=O)n1NC(=O)CCCl)CCCC3`, the inhibition is reported as 88.5% (active). `ON=C1/C(=N\O)CC2(C/C1=N/O)OCCO2` gave an inhibition of -10.5%. `CN(C(=O)CSc1nc(C2CC2)nc2ccccc12)c1nc(-c2ccccc2)cs1` showed an inhibition of 12.3%. `CCOC(=O)Cn1c(=O)oc2cc(S(=O)(=O)N(C)Cc3ccco3)ccc21` gave an inhibition of 14.9%. With `O=C(Nc1ccccc1F)c1cc(S(=O)(=O)N2CCCCC2)cs1` the inhibition was 62% (active). In the case of `CCc1nnc(NC(=O)CCC(=O)O)s1`, the inhibition is reported as -16.3%. In the case of `CCOC1CCCCC1NS(=O)(=O)c1ccc(Cl)cc1` (configuration not stated), the inhibition is reported as 69.5% (active). For `CCCS(=O)(=O)N1CCN(C(=O)c2cccs2)CC1`, the inhibition was 11%. In the case of `CC1Cc2ccccc2N1C(=O)Cn1cnc2ccccc2c1=O` (configuration not stated), the inhibition is reported as 9.8%. `S=C1SCN(CCN2CCOCC2)CN1Cc1ccccc1` was tested, and the inhibition was 25.3%. Compound `O=c1c2ccccc2oc2nc3n(c(=O)c12)CCCS3` has an inhibition of 0.7%. `CCOC(=O)c1cc2sccc2n1Cc1ccc(C#N)cc1` was tested, and the inhibition was 96.9% (active). For `COc1ccc(NC(=O)Cn2nnc(C(=O)NCCc3ccc(OC)c(OC)c3)c2N)cc1`, the inhibition was 4.1%. `CC(CNC(=O)c1ccc(Br)o1)NC(=O)c1ccc(Br)o1` (configuration not stated) showed an inhibition of 10.7%. With `CCCOc1ccc(-c2nc(N)n[nH]2)cc1` the inhibition was 5.8%. Work on `CCCSc1nc(NCc2ccco2)c2c3c(sc2n1)COC(C)(CC)C3` (configuration not stated) yielded an inhibition of 13.8%. `Nc1ccc(C(=O)OCC(=O)NC2CCCc3ccccc32)cc1[N+](=O)[O-]` (configuration not stated) gave an inhibition of 34.6%. With `Oc1ccc(-c2csc(Nc3cccnc3)n2)cc1` the inhibition was 78.4% (active). `CC12CCC(C(=O)N3CCN(c4ncccn4)CC3)(c3nc4ccccc4nc31)C2(C)C` (configuration not stated) showed an inhibition of 31.7%. `O=C1CC(NNc2ccccc2)C(=O)N1c1cccc(Cl)c1` (configuration not stated) showed an inhibition of 18.7%. In the case of `O=C(CCSc1ccccc1)NCCSc1ccccn1`, the inhibition is reported as 71% (active). `CSC1=N/C(=C\c2ccc3c(c2)OCO3)C(=O)S1` gave an inhibition of 0.4%. `N=c1c2c3c(sc2ncn1N)CCCCC3` was tested, and the inhibition was -16%. With `O=C1c2ccccc2C(=O)N1CCCc1nc(-c2ccccc2)no1` the inhibition was 9.5%. `CNC(=O)c1ccc2nc(NC(C)=O)sc2c1` gave an inhibition of 2.4%. `Cc1ccc(NC(=O)Nc2ccc3oc(C)nc3c2)cc1` showed an inhibition of 3%. Work on `Cc1nnc(NC(=O)Cn2c(=O)sc3ccccc32)s1` yielded an inhibition of 47.6%. Compound `COc1ccc(C(=O)CSc2nccc(=O)[nH]2)cc1` has an inhibition of -4%. With `c1ccc(-c2[nH]ncc2-c2nc3ccccc3[nH]2)cc1` the inhibition was 31.2%. Compound `C=CCNC(=O)C1CC=CCC1C(=O)O` (configuration not stated) has an inhibition of -11.3%. Compound `CC(C)(C)c1csc(NC2=NS(=O)(=O)c3ccccc32)n1` has an inhibition of 0.4%. In the case of `CCCCNC(=O)CSc1nccn1Cc1ccccc1`, the inhibition is reported as 53.8% (active). Compound `COc1ccc(Cc2nnc(NS(=O)(=O)Cc3ccccc3)s2)cc1` has an inhibition of 9%. For `N#Cc1ccc(-c2ccc(F)cc2)nc1Sc1ccccc1`, the inhibition was 3.5%. `COc1ccc(C2=Nc3cc(C)ccc3OC2)cc1` showed an inhibition of 13%. Work on `CCCCC(=O)Nc1ccc2c(c1)C(=O)NC2=O` yielded an inhibition of -10.8%. In the case of `COc1ccc(C(=O)Nc2cc(C)ccc2NC(=O)COc2ccccc2)cc1`, the inhibition is reported as 17%. In the case of `Cn1cc(CCC(=O)NCc2ccc3c(c2)OCO3)c2ccccc21`, the inhibition is reported as 93.8% (active). Work on `CCCCn1c(SCc2ncc(-c3ccccc3)o2)nc2cc(S(N)(=O)=O)ccc21` yielded an inhibition of 25%. For `Cc1ccc(NC(=O)CCNS(=O)(=O)c2ccc3c(c2)oc(=O)n3C)cc1C`, the inhibition was 8%. `CCN(CC)C(=O)CSc1nnc(C2CCCCC2)o1` showed an inhibition of 8.6%. `CCOC(=O)c1ccc(COC(=O)c2cc(=O)[nH]c3ccccc23)o1` was tested, and the inhibition was 69.5% (active). `O=C(CN1C(=O)COc2ccccc21)Nc1ccc(F)cc1` gave an inhibition of 33.4%. In the case of `CC(Oc1ccc(Cl)cc1Cl)C(=O)/C=C/N(C)C` (configuration not stated), the inhibition is reported as 60.1% (active). In the case of `c1ccc2c(c1)OCC(CNc1ncnc3nc[nH]c13)O2` (configuration not stated), the inhibition is reported as 4%. `O=C(Nc1nnc(SCc2ccc(Cl)cc2Cl)s1)C1COc2ccccc2O1` (configuration not stated) gave an inhibition of 38.1%. Compound `Cc1nn(Cc2ccccc2Cl)c(C)c1NC(=O)Cn1nc([N+](=O)[O-])c(Cl)c1C` has an inhibition of 0.1%. In the case of `Cc1ccc(C(CC(=O)O)Nc2nc(N3CCCCC3)nc(N3CCCCC3)n2)cc1` (configuration not stated), the inhibition is reported as 11.1%. `N/C(=N\OC(=O)c1cc(-c2ccccc2)nc2ccccc12)c1ccncc1` gave an inhibition of 29.8%. With `Cc1cc(C(=O)COC(=O)c2cccs2)c(C)n1-c1c(C)n(C)n(-c2ccccc2)c1=O` the inhibition was -0.8%. In the case of `CCn1c(COc2ccc(OC)cc2)nnc1SCC(=O)Nc1cc(OC)ccc1OC`, the inhibition is reported as 65.9% (active). `COc1ccc(CCn2c(-c3ccco3)nc3nc4ccccc4nc32)cc1OC` was tested, and the inhibition was 16.7%. For `C/C(=N\NS(=O)(=O)c1ccc(Br)cc1)c1cccs1`, the inhibition was 69.6% (active). Compound `O=C(CSc1nnc(-c2cnccn2)n1Cc1ccco1)c1ccc(Cl)c(Cl)c1` has an inhibition of 5.6%.
